Measurements taken from PubChem BioAssay (NCATS).
Records with an inconclusive call do not appear. Activity calls are given as the source filed them. Unless noted, the call rests on the fitted dose curve; in most records, active means well fitted curve in the direction sought with a large enough effect; inconclusive means small, poorly fitted or top-dose-only effect, or another doubt; inactive means no such curve, though single readings can be large; an effect the other way counts as inactive or inconclusive. Where a SMILES comes first, the peptide text is derived from it. [ ]: non-standard residue; d: D form. ξ: configuration not given here. ξLac(3-iPr) = CC(C)CC(O)C(=O)O; NMeV = CN[CH](C(=O)O)C(C)C; NMeA = CN[CH](C)C(=O)O; βAla = NCCC(=O)O

Assays:
HeLa = assay: Primary qHTS to identify gynecologic anti-cancer compounds using libraries of approved drugs and bioactive compounds (AID 1345084); settings: Gynecologic cancer cell panel viability, ATPlite luminescence, 48 h; series mostly up to 57.5 µM; further: nearly all actives have a fitted effect of over 55% in size; further: potency means the concentration at half of the fitted maximal effect; on activity change, negative = cytotoxicity: on the % scale 0 is the no-effect control and ±100 the full control effect
Outline: (§1)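 Five-concentration response, 48 h; readout is ATP-driven luciferase luminescence.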

HEK293 = assay: Cytotoxic Profiling of Annotated Libraries Using Quantitative High-Throughput Screening (AID 1296008); settings: Five cell lines viability, CellTiter-Glo ATP luminescence, 48-72 h; max response: stronger effect = lower value; further: nearly all actives have a fitted effect of over 60% in size; further: potency means the concentration at half of the fitted maximal effect
Outline: (§2)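 Compounds were pin-transferred onto cells and incubated 48 or 72 hr at 37 degree Celsius, 95% humidity. CellTiter-Glo was added, plates sat 10 min at room temperature, then ATP-coupled luminescence was imaged as the viability read-out.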

NIH3T3 = assay: as above; settings: Five cell lines viability, CellTiter-Glo ATP luminescence, 48-72 h; max response: stronger effect = lower value
Outline: as §2

Es-2 = assay: Primary qHTS to identify gynecologic anti-cancer compounds using libraries of approved drugs and bioactive compounds (AID 1345084); settings: Gynecologic cancer cell panel viability, ATPlite luminescence, 48 h; series mostly up to 57.5 µM; further: nearly all actives have a fitted effect of over 55% in size; further: potency means the concentration at half of the fitted maximal effect; on activity change, negative = cytotoxicity: on the % scale 0 is the no-effect control and ±100 the full control effect
Outline: as §1

Hek293T = assay: as above; settings: Gynecologic cancer cell panel viability, ATPlite luminescence, 48 h, control line for the selectivity index; series mostly up to 57.5 µM
Outline: as §1

PA-1 = assay: as above; settings: Gynecologic cancer cell panel viability, ATPlite luminescence, 48 h; series mostly up to 57.5 µM
Outline: as §1

Tov-21-G = assay: as above; settings: Gynecologic cancer cell panel viability, ATPlite luminescence, 48 h; series mostly up to 57.5 µM
Outline: as §1

Tov112D = assay: as above; settings: Gynecologic cancer cell panel viability, ATPlite luminescence, 48 h; series mostly up to 57.5 µM
Outline: as §1

HACAT = assay: qHTS assay to identify novel small-molecules to repurpose for Merkel cell carcinoma treatment (AID 1296009); settings: MCC and control cell lines, CellTiter-Glo viability, 72 h; at 44.8 µM (top of the series) unless noted; further: nearly all actives have a fitted effect of over 60% in size
Outline: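 Luminescence from CellTiter-Glo, read 10 min after addition at room temperature, reported viability following a 72 hr, 37 degree celsius treatment with NPC or MIPE compounds in titration; values normalized to plate controls.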

C33A = assay: Primary qHTS to identify gynecologic anti-cancer compounds using libraries of approved drugs and bioactive compounds (AID 1345084); settings: Gynecologic cancer cell panel viability, ATPlite luminescence, 48 h; series mostly up to 57.5 µM; further: nearly all actives have a fitted effect of over 55% in size; further: potency means the concentration at half of the fitted maximal effect; on activity change, negative = cytotoxicity: on the % scale 0 is the no-effect control and ±100 the full control effect
Outline: as §1

[1] = target: Cytochrome P450 2D6 (Homo sapiens) (UniProt P10635); assay: Cytochrome P450 family 2 subfamily D member 6 (CYP2D6) small molecule antagonists: luciferase biochemical (cell-free) qHTS assay (AID 1645840; active means well fitted curve in the direction sought with a large enough effect in the repeat runs; an effect the other way counts as inactive or inconclusive; further: nearly all actives have a fitted effect of over 55% in size; further: potency means the concentration at half of the fitted maximal effect)
Sequence of Cytochrome P450 2D6 (Homo sapiens) (P10635 whole entry, looked up): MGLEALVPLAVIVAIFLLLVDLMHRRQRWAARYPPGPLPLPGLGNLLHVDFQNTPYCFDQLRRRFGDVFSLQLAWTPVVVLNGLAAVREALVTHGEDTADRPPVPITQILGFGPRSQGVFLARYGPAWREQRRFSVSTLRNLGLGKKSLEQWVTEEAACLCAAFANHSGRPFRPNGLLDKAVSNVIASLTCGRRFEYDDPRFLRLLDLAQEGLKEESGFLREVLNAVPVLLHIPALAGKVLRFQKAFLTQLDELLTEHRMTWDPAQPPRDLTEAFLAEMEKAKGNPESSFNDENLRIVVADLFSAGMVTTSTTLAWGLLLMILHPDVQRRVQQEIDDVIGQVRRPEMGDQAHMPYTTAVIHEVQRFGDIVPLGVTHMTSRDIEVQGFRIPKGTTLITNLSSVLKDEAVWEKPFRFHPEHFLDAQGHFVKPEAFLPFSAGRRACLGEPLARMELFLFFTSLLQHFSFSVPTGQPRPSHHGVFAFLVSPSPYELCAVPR
Outline: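 P450-Glo CYP2D6 system: proluciferin substrate converted by enzyme to luciferin, read by luminescence proportional to activity. Enzyme-substrate mix with compound 10 min at room temperature, then NADPH regeneration 1 h before detection reagent.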

SKOV3 = assay: Primary qHTS to identify gynecologic anti-cancer compounds using libraries of approved drugs and bioactive compounds (AID 1345084); settings: Gynecologic cancer cell panel viability, ATPlite luminescence, 48 h; series mostly up to 57.5 µM; further: nearly all actives have a fitted effect of over 55% in size; further: potency means the concentration at half of the fitted maximal effect
Outline: as §1

CAOV3 = assay: as above; settings: Gynecologic cancer cell panel viability, ATPlite luminescence, 48 h; series mostly up to 57.5 µM
Outline: as §1

[2] = Primary qHTS for Huh7 cytotoxicity: counterscreen for inhibitors of MERS-S pseudotyped particle cell entry (AID 1479147; calls by dose curve); settings: outcome: dose series up to 57.1 µM unless noted
[3] = Primary qHTS for Vero E6 cytotoxicity: counterscreen for inhibitors of SARS-S pseudo-typed particle cell entry (AID 1479150; calls by dose curve; further: on the % scale 0 is the no-effect control and ±100 the full control effect); settings: outcome: dose series up to 57.1 µM unless noted
[4] = Cytotoxicity counterscreen for inhibitors of SARS-CoV-2 cell entry (AID 1645845; calls by dose curve; further: nearly all actives have a fitted effect of over 50% in size)
Outline: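 After a 15 min room-temperature ATPLite 1step step, luminescence reflected ATP remaining in HEK293-ACE2 cells exposed to compound for 1 h plus 48 h at 37 C, with percent activity set by cell and no-cell controls.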

Fc1cc(F)c2c(c1)[C@H]1C=CC[C@H]1C(c1cccnc1)N2 (stereo not given in full)
active: Potency (HeLa) 14.1 µM

CC1=CC2/C=C(\C)CCC(O)C(O)/C=C/C(=O)C23C(=O)NC(CC(C)C)C3C1C (stereo not given)
inactive: Potency (Tov-21-G)
active: Potency (HEK293) 2.82 µM | Potency (NIH3T3) 7.96 µM | Potency (Es-2) 10 µM | Potency (Hek293T) 7.94 µM | Potency (PA-1) 12.6 µM | Potency (Tov112D) 10 µM

Cc1cccc(NC(=O)c2ccc(C(F)(F)F)cc2C(=O)O)n1
inactive: outcome (HACAT)

NNC(=O)c1nn(Cc2ccc(Cl)cc2Cl)c2ccccc12
inactive: max response (NIH3T3) -5.07% | Potency (C33A) | Potency (Es-2) | Potency (HeLa) | Potency (Hek293T) | Potency (Tov112D)

CCCCCn1cc(C(=O)Cc2ccccc2OC)c2ccccc21
inactive: Potency [1] | max response (NIH3T3) -7.87% | Potency (C33A) | Potency (Es-2) | Potency (HeLa) | Potency (Hek293T) | Potency (PA-1) | Potency (SKOV3) | Potency (Tov-21-G) | Potency (Tov112D)

CC(=O)O[C@H]1C(=O)[C@]2(C)C(O)C[C@H]3OC[C@@]3(OC(C)=O)[C@H]2[C@H](OC(=O)c2ccccc2)[C@]2(O)C[C@H](O)C(C)=C1C2(C)C (stereo not given in full)
inactive: max response (NIH3T3) -3.65% | Potency (C33A) | Potency (CAOV3) | Potency (Es-2) | Potency (HeLa) | Potency (Hek293T) | Potency (PA-1) | Potency (SKOV3) | Potency (Tov-21-G) | Potency (Tov112D)

C[C@]12CC[C@H](O[C@@H]3O[C@H](CO)[C@@H](O)[C@H](O)[C@H]3O)CC1CC[C@@H]1C2CC[C@]2(C)[C@@H](C3=CC(=O)OC3)CC[C@]12O (stereo not given in full)
active: Potency (HEK293) 3.17 µM | Potency (C33A) 5.62 µM | Potency (Es-2) 10 µM | Potency (HeLa) 10 µM | Potency (Hek293T) 7.94 µM | Potency (PA-1) 7.94 µM | Potency (SKOV3) 8.91 µM | Potency (Tov-21-G) 5.01 µM | Potency (Tov112D) 3.16 µM
inactive: outcome (NIH3T3)

COc1ccc(C(C)(C)C)cc1CN[C@H]1C2CCN(CC2)[C@H]1C(c1ccccc1)c1ccccc1
active: Potency [1] 2.68 µM | Potency (HEK293) 10.3 µM
inactive: outcome [2] | outcome [3] | Potency [4] | max response (NIH3T3) -16.4% | Potency (CAOV3) | Potency (HeLa) | Potency (Hek293T) | Potency (PA-1) | Potency (SKOV3) | Potency (Tov-21-G) | Potency (Tov112D)

C/C=C(\C)C(=O)O[C@@H]1[C@@H](C)[C@]2(O)C3C=C(C)C(=O)[C@@]3(O)CC(CO)=C[C@H]2C2C(C)(C)[C@@]21OC(=O)C(C)CC (stereo not given in full)
inactive: outcome (NIH3T3) | outcome (HACAT) inactive [at 17.4 µM] | Potency (C33A) | Potency (CAOV3) | Potency (HeLa) | Potency (Hek293T) | Potency (SKOV3) | Potency (Tov-21-G) | Potency (Tov112D)

COC[C@]12CN(C)C3C4[C@H](OC)[C@H]1C3(C(OC)C[C@H]2O)[C@H]1C[C@@]2(O)[C@H](OC(=O)c3ccccc3)[C@@H]1[C@]4(O)[C@@H](O)[C@@H]2OC (stereo not given in full)
inactive: Potency (CAOV3)

CCC(C)C1NC(=O)C2CCCN2C(=O)C(CC(C)C)OC(=O)CCNC(=O)C(C)N(C)C(=O)C(C(C)C)N(C)C1=O (stereo not given) (cyclo([ξLac(3-iPr)]PI[NMeV][NMeA][βAla]); configuration not given here)
inactive: Potency (C33A)

CN(CC[C@H](N)CC(=O)N[C@H]1C=C[C@@H](n2ccc(N)nc2=O)O[C@@H]1C(=O)O)C(=N)N
inactive: outcome (HEK293) | outcome (HACAT) inactive [at 9.27 µM] | activity change, negative = cytotoxicity (C33A) 6.23% [at 11.6 µM] | activity change, negative = cytotoxicity (CAOV3) 8.99% [at 11.6 µM] | activity change, negative = cytotoxicity (Es-2) -2.42% [at 11.6 µM] | activity change, negative = cytotoxicity (HeLa) 9.86% [at 11.6 µM] | activity change, negative = cytotoxicity (Hek293T) 1.23% [at 11.6 µM] | activity change, negative = cytotoxicity (PA-1) 5.22% [at 11.6 µM] | activity change, negative = cytotoxicity (Tov-21-G) 2.99% [at 11.6 µM] | activity change, negative = cytotoxicity (Tov112D) 1.2% [at 11.6 µM]

CC1CCCCCC(=O)c2c(O)cc(O)cc2CC(=O)O1 (stereo not given)
inactive: max response (NIH3T3) 2.84% | outcome (HACAT) | Potency (C33A) | Potency (CAOV3) | Potency (Es-2) | Potency (HeLa) | Potency (Hek293T) | Potency (PA-1) | Potency (SKOV3) | Potency (Tov-21-G) | Potency (Tov112D)
